# Measurements from the supplement of paper PMC12669032.
# Values without a mark were called inactive.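 How the source made its calls: active = AUC reduced over 20% with Padj below 0.05 in at least 2 of 3 replicates; inactive = otherwise.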
# Key:
# Experiment in all cases: growth AUC relative to DMSO control (median of replicates) (fraction); higher = more growth (less inhibition), active = hit call of the paper
# Conditions in all cases: 20 µM; 24 h
# Akkermansia muciniphila = tested on: Akkermansia muciniphila
# Summary of the method: (§1)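 Gut bacterial monocultures were grown anaerobically at 37 °C in mGAM, starting at OD600 0.05, with 20 µM compound (1% DMSO) in round-bottom 96-well plates under pierced gas-permeable seals. OD600 was read hourly for 24 h. Area under the growth curve (minimum OD set to 0) was normalised to the plate median of DMSO controls, or to row and column medians on the industrial chemical plate. The value is the median of three biological replicates grown on separate days.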
# Bacteroides caccae = tested on: Bacteroides caccae
# Summary of the method: as §1
# Bacteroides clarus = tested on: Bacteroides clarus
# Summary of the method: as §1
# Bacteroides dorei = tested on: Bacteroides dorei
# Summary of the method: as §1
# Bacteroides stercoris = tested on: Bacteroides stercoris
# Summary of the method: as §1
# [1] = tested on: Bacteroides thetaiotaomicron
# Summary of the method: as §1
# Bacteroides uniformis = tested on: Bacteroides uniformis
# Summary of the method: as §1
# [2] = tested on: Bifidobacterium longum subsp. longum
# Summary of the method: as §1
# Clostridium difficile = tested on: Clostridium difficile
# Summary of the method: as §1
# Collinsella aerofaciens = tested on: Collinsella aerofaciens
# Summary of the method: as §1
SMILES,growth AUC (Akkermansia muciniphila),growth AUC (Bacteroides caccae),growth AUC (Bacteroides clarus),growth AUC (Bacteroides dorei),growth AUC (Bacteroides stercoris),growth AUC [1],growth AUC (Bacteroides uniformis),growth AUC [2],growth AUC (Clostridium difficile),growth AUC (Collinsella aerofaciens)
Cc1cc(Cl)ccc1O[C@H](C)C(=O)O,1.04,0.841,1,0.982,1.15,0.991,0.958,1.01,0.972,0.968
C[C@@H](Oc1ccc(Oc2cnc3cc(Cl)ccc3n2)cc1)C(=O)O,1.07,0.938,1.05,1,1.29,0.986,0.988,0.964,0.989,0.976
c1ccc2c(c1)-c1cccc3cccc-2c13,0.967,0.969,0.997,0.999,0.98,0.963,0.996,0.857,1.02,0.93
CC(C)OC(=O)Nc1cccc(Cl)c1,1.06,0.915,0.985,0.948,1.04,1.02,0.984,0.981,1.01,0.963
C[C@@H](Oc1ccc(Oc2ccc(C(F)(F)F)cn2)cc1)C(=O)O,1.08,1.04,1.02,1.02,1.05,1.02,0.995,0.985,1.02,0.957
CC1(C)[C@H](C(=O)O[C@H](C#N)c2cccc(Oc3ccccc3)c2)[C@@H]1/C=C\C(=O)OC(C(F)(F)F)C(F)(F)F,0.955,1.01,0.976,1.02,0.92,1.03,1.01,0.931,1.03,1.07
OC(c1ccc(Cl)cc1)(c1ccc(Cl)cc1)C(Cl)(Cl)Cl,1.07,0.962,0.409 (active),0.954,0.0157 (active),0.379 (active),0.0202 (active),0.973,1.03,0.973
Cc1nc(N(C)C=O)nc(OC(=O)N(C)C)c1C,1.01,0.986,0.998,0.985,0.955,0.977,0.971,1,0.963,0.992
CNC(=O)Oc1cc(C)cc(C(C)C)c1,0.995,0.969,0.982,0.973,0.938,0.967,1.04,1.19,0.93,0.952
CCOP(=S)(OCC)SCS(=O)C(C)(C)C (stereo not given),0.905,0.997,1.02,0.944,1.08,1.02,0.989,1.02,1,0.987
O.[Br-].[Br-].c1cc[n+]2c(c1)-c1cccc[n+]1CC2,0.784,0.612 (active),0.992,0.996,1.01,1.01,0.984,1.02,0.912,0.995
CNC(=O)Oc1cccc2c1OC(C)(C)C2,1.1,0.964,1.01,0.999,1.02,0.998,1,0.996,1,1.04
CC1(C)C(/C=C(\Cl)C(F)(F)F)C1C(=O)OC(C#N)c1cccc(Oc2ccccc2)c1 (stereo not given),0.989,0.951,1.02,1.01,1.19,0.995,0.993,1.12,1.04,0.969
CCCN(CCC)c1c([N+](=O)[O-])cc(S(C)(=O)=O)cc1[N+](=O)[O-],0.897,0.942,0.963,0.937,0.856,0.987,0.954,0.948,0.965,0.914
O=c1[nH]c(Cl)c(Cl)cc1Cl,0.98,1.04,0.967,0.991,1.05,1.11,0.978,0.981,0.95,1.01
CCOP(=S)(Oc1ccc([N+](=O)[O-])cc1)c1ccccc1 (stereo not given),1.06,0.961,1.02,0.972,1.11,1.01,0.919,1.02,1.03,0.996
CC1(C)C(C=C(Cl)Cl)C1C(=O)OC(C#N)c1ccc(F)c(Oc2ccccc2)c1 (mixture of isomers),1.08,1,1.01,0.995,0.95,1.01,0.98,0.975,0.979,0.947
COP(=S)(Oc1cc(Cl)c(Br)cc1Cl)c1ccccc1 (stereo not given),0.925,0.949,0.928,1.02,1.44,0.98,0.993,1.02,1.03,0.976
C=C(C)[C@H]1Cc2c(ccc3c2O[C@@H]2COc4cc(OC)c(OC)cc4[C@@H]2C3=O)O1,1.07,0.985,0.897,0.947,0.735,0.965,0.813,1,1.03,0.987

SMILES,growth AUC (Akkermansia muciniphila),growth AUC (Bacteroides caccae),growth AUC (Bacteroides clarus),growth AUC (Bacteroides dorei),growth AUC (Bacteroides stercoris),growth AUC [1],growth AUC (Bacteroides uniformis),growth AUC [2],growth AUC (Clostridium difficile),growth AUC (Collinsella aerofaciens)
C[C@H]1[C@H](c2ccc(Cl)cc2)SC(=O)N1C(=O)NC1CCCCC1,0.988,0.91,0.965,0.945,1.13,0.952,0.943,0.923,0.987,0.928
CC1=C(C(=O)Nc2ccccc2)SCCO1,0.979,1.02,1,0.982,1.21,1.04,0.993,0.956,1,1.03
CCS(=O)Cc1ccccc1OC(=O)NC (stereo not given),1.22,0.98,0.986,0.943,0.992,1,0.945,0.966,0.979,0.977
O=C(OC1CCCCC1)c1ccccc1C(=O)OC1CCCCC1,1,0.967,0.997,0.985,1.09,0.951,0.985,1,0.995,0.943
COP(=S)(OC)Oc1ccc(SC)c(C)c1,0.903,0.943,0.952,1,0.995,1.03,0.977,0.963,1.03,0.977
Nc1cc(Cl)ccc1Cl,1.03,0.993,1.05,1.04,1.25,1.03,1.03,0.992,1,1.01
OC(c1ccc(F)cc1)(c1cncnc1)c1ccccc1Cl (stereo not given),0.95,0.993,0.951,0.966,0.991,0.942,0.954,1.01,0.966,0.988
CC(C)OC(=O)C(C(=O)OC(C)C)=C1SCCS1,1.07,0.993,1.01,0.995,0.955,0.974,1.01,1.04,1.02,0.984
Clc1nc(Cl)nc(Nc2ccccc2Cl)n1,1.04,1.02,0.962,1.02,1.07,0.995,0.997,1.01,1.03,1.01
CCOP(=O)(NC(C)C)Oc1ccc(S(C)(=O)=O)c(C)c1 (stereo not given),1.03,1.01,1.04,1.04,1.05,1.02,1.01,0.986,1.04,1.01
CCCCCCCCSC(=O)Oc1cc(Cl)nnc1-c1ccccc1,1.01,0.983,0.983,0.99,0.981,1.02,0.91,0.966,0.981,0.973
COP(=S)(OC)Oc1ccc(Sc2ccc(OP(=S)(OC)OC)cc2)cc1,0.994,0.986,1.04,0.979,1.08,1.04,0.968,0.94,0.996,0.992
Cc1cc(Cl)ccc1N=CN(C)C,1.01,1.01,0.995,1,0.985,1.03,1.02,0.981,0.998,1
C#CCN1C(=O)COc2cc(F)c(N3C(=O)C4=C(CCCC4)C3=O)cc21,1.23,1.01,0.994,0.931,1,1,0.959,1.02,0.929,0.944
CNC(=O)O/N=C(\C)C(C)S(C)=O (stereo not given),0.963,0.997,0.976,0.996,1,0.983,0.997,0.996,1,0.995
COc1nc(C)nc(NC(=O)NS(=O)(=O)c2ccccc2CCC(F)(F)F)n1,0.874,0.985,1.01,0.992,0.978,0.948,0.978,0.966,0.992,0.966
O=C(O)c1ccc(Cl)nc1,0.953,0.985,1.02,0.985,1.08,1.01,1.04,0.902,1.03,0.999
CCOCn1c(-c2ccc(Cl)cc2)c(C#N)c(Br)c1C(F)(F)F,1.07,0.902,0.956,0.945,0.914,0.95,0.943,1.04,0.816,0.926
Cc1cc(OC(=O)N(C)C)nn1C(=O)N(C)C,0.959,1.02,0.992,0.968,1.09,1.02,0.979,0.988,1.01,1.02

SMILES,growth AUC (Akkermansia muciniphila),growth AUC (Bacteroides caccae),growth AUC (Bacteroides clarus),growth AUC (Bacteroides dorei),growth AUC (Bacteroides stercoris),growth AUC [1],growth AUC (Bacteroides uniformis),growth AUC [2],growth AUC (Clostridium difficile),growth AUC (Collinsella aerofaciens)
CCN(CC)c1nc(C)cc(OP(=S)(OC)OC)n1,0.948,0.979,0.974,1,0.927,0.945,0.976,0.967,1.02,0.989
C#CCN1CC(=O)N(COC(=O)C2C(C=C(C)C)C2(C)C)C1=O (mixture of isomers),0.804,0.949,0.936,0.96,0.986,0.952,0.962,0.949,0.997,1.02
O=S(=O)(c1ccccc1)c1ccccc1,0.901,0.966,1.01,0.993,1.03,0.997,0.982,1.01,1.02,0.964
CC1CCCCC1NC(=O)Nc1ccccc1 (mixture of isomers),0.952,1,0.967,0.993,0.973,0.969,0.959,0.898,1.01,0.976
CCOc1ccccc1OS(=O)(=O)NC(=O)Nc1nc(OC)cc(OC)n1,1.02,1.05,0.972,1.05,0.901,1.01,0.993,0.967,1.13,1.03
CC(C)C(C(=O)OC(C#N)c1cccc(Oc2ccccc2)c1)c1ccc(Cl)cc1 (stereo not given),0.88,0.977,1,0.935,1.1,1.02,0.986,0.765,1.01,0.903
CON(C)C(=O)Nc1ccc(Br)cc1,0.941,1.01,0.988,0.992,1.16,1.02,0.993,1.18,0.952,1.1
CCOP(=S)(OCC)Oc1ccc(=O)n(-c2ccccc2)n1,0.918,0.997,0.943,0.977,0.959,0.948,0.949,1.04,0.936,0.99
COCc1c(F)c(F)c(COC(=O)C2C(C=C(C)C)C2(C)C)c(F)c1F (stereo not given),0.976,0.953,0.943,0.991,1.17,0.98,0.972,1.01,1.02,1.03
O=C1C2CC=CCC2C(=O)N1SC(Cl)(Cl)Cl (stereo not given),0.981,1.03,1.01,1.03,1.08,1.01,1.02,0.981,1.04,1.02
CC1(C)C(/C=C(\Cl)c2ccc(Cl)cc2)C1C(=O)OC(C#N)c1ccc(F)c(Oc2ccccc2)c1 (stereo not given),0.965,0.993,0.985,1.04,1,1,0.99,0.94,1.09,1.04
O=[N+]([O-])C(Br)(CO)CO,0.966,0.987,1.01,1.03,1.01,0.962,0.976,0.991,0.996,1.01
CCOCCN(C(=O)CCl)C(=C(C)C)c1ccccc1,0.903,1.01,0.998,1,0.967,0.937,0.944,1.04,0.954,1.02
CN(C)C(=S)[S-].CN(C)C(=S)[S-].[Zn+2],0.76,0.876,0.965,0.857,0.799 (active),0.694 (active),0.819,0.884,0.945,0.969
CN(C)C(=S)SSC(=S)N(C)C,0.83,0.968,0.967,0.961,0.87,0.75 (active),0.909,0.974,0.945,0.957
CC1(C)C(C=C(Cl)Cl)C1C(=O)OC(C#N)c1cccc(Oc2ccccc2)c1 (stereo not given),1.06,0.942,1.03,1.02,1.24,0.963,1.01,0.926,0.986,0.966
CCOP(=O)(N=C1SCC(C)S1)OCC (stereo not given),0.979,0.995,0.966,1.03,0.983,1.01,1.03,1.03,0.977,1
CCC1(C(=O)NC(C)c2ccc(Cl)cc2)C(C)C1(Cl)Cl (stereo not given),1.18,0.963,0.985,0.884,0.958,0.909,0.881,0.969,0.969,0.942
CNC(=O)O/N=C(\C)C(C)S(C)(=O)=O (stereo not given),1.15,0.99,1.01,0.969,0.931,1.03,1.01,1.27,0.98,0.953
